A selection: hits, their analogues and other compounds. The true share with any hit is near 2.3%.
FUS yeast rescue: qHTS for Suppressors of FUS Proteinopathy: Primary screen using FUS-linked yeast assay | S. cerevisiae FUS-expressing, growth rescue, OD600, 24 h | Potency, µM (doses to about 76.6 µM), most hits filed as activators | actives 0.24% (n = 390,000) | AID 1347120, 2019;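 note: potency is the fitted concentration of half-maximal effect; plate controls were DMSO vehicle for no effect and reference control for full effect; nearly all actives have a fitted effect of over 55% in size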
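Yeast expressing FUS under galactose induction, OD 0.005 in 2% galactose medium; compounds in a dilution series, 24 h at 30C. Growth rescue by absorbance at 600 nm; CP55940 positive control, DMSO negative.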
Akt phos inh: HTS Assay for Inhibitors of Akt Phophorylation: Primary Screen; Neuro2A IGF-stimulated pAkt S473 HTRF, 20 min; active compounds read low; activity change, % for hits at 50 µM; actives 0.32% (n = 360,000); AID 651550, 2012; in the data active = activity change below about -80%; inconclusive = mostly about -51% to -80%; note: % is set by controls: 0 for no effect and ±100 for the full control effect
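Neuro2A cells in DMEM with 0.5% FBS, overnight at 37 deg C, given compound at single 50 µM final, then IGF (6 nM final) for 20 min at 37 deg C. Lysed; phospho-Akt Ser473 by HTRF after 24 h, 665/615 ratio.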
Abeta rescue: qHTS for compounds that reverse cellular toxicity of Amyloid beta (A-beta) peptide in yeast: Primary Screen | actives 0.063% (n = 410,000) | yeast expressing A-beta42, growth rescue, OD600, 48 h; response scale: 0% DMSO, 100% iron-clioquinol control | AID 1347071, 2019 | Potency, µM (titrated, usually from 46.1 µM), most hits filed as activators; note: potency is the fitted concentration of half-maximal effect; nearly all actives have a fitted effect of over 55% in size
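Yeast A-beta toxicity model in growth medium with pinned compounds, 48 h at 30 C; growth read as absorbance at 600 nm. Normalized to FeCl3/clioquinol equimolar mix (positive) and DMSO (negative).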
aSyn rescue: qHTS of alpha-syn Inhibitors; Potency, µM (doses to about 46.1 µM), for inactives: top-dose growth rescue (activation), usual class: activators; actives 0.14% (n = 370,000); Yeast expressing alpha-synuclein, growth rescue, BacTiter-Glo, 24 h; note: potency is the fitted concentration of half-maximal effect; % of control where 0% means no effect; nearly all actives have a fitted effect of over 65% in size
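Screening used galactose-induced yeast with toxic alpha-synuclein levels, exposed to compound for 24 hr at 30 deg C. Cell growth, read with BacTiter-Glo luminescence, gave the measured signal.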
TDP43 rescue: qHTS of TDP-43 Inhibitors. AID 652104, 2013. actives 1.8% (n = 410,000). TDP-43 expressing yeast growth rescue, BacTiter-Glo, 24 h. Potency, µM (doses to about 46.1 µM), without a hit: top-dose growth rescue (activation), most hits filed as activators; note: potency is the fitted concentration of half-maximal effect; % of control where 0% means no effect; nearly all actives have a fitted effect of over 50% in size
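Yeast cells expressing TDP-43 under galactose induction are exposed to compounds for 24 hr at 30 deg C. BacTiter-Glo luminescence measures growth, so protective compounds score as activators.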
Starred values were filed as active, the others as inactive; ! = a repeat was not active; [ ] = remark or other dose. Unless noted, calls come from the whole dose curve; as a rule, active = well fitted curve in the direction sought with a large enough effect; inconclusive = small, poorly fitted or top-dose-only effect, or another doubt; inactive = no such curve, though single readings can be large; an effect the other way counts as inactive or inconclusive.

How did COc1ccc2cc(C3=CC(=O)CCC3)ccc2c1 do in these assays?
FUS yeast rescue: inactive; Akt phos inh: inactive; Abeta rescue: inactive; aSyn rescue: 1.1%; TDP43 rescue: inconclusive

Results for O=C(N[C@H]1C/C=C\C[C@H](CC(=O)N(CCO)Cc2ccccc2)C(=O)N[C@H](Cc2c[nH]c3ccccc23)COC1=O)OCC1c2ccccc2-c2ccccc21 ?
FUS yeast rescue: 22.4µM*; Akt phos inh: inactive; Abeta rescue: inactive; aSyn rescue: 2.0%; TDP43 rescue: 6.0%

Results for CC1=C(C#N)C(=O)NC(=O)/C1=C\c1ccc(-c2ccc(C)cc2[N+](=O)[O-])o1 ?
FUS yeast rescue: inactive; Akt phos inh: inactive; Abeta rescue: inactive; aSyn rescue: 4.8%; TDP43 rescue: 31.6µM*

What do the screens show for `Cc1ccc(-c2cc(C(=O)NC3=NCCS3)c3ccccc3n2)cc1C`?
FUS yeast rescue: inconclusive; Akt phos inh: inactive; Abeta rescue: inactive; aSyn rescue: -34.8%; TDP43 rescue: inconclusive

How did COc1cccc(NC(=O)CN2CCSc3ccccc32)c1 do in these assays?
FUS yeast rescue: inactive; Akt phos inh: inactive; Abeta rescue: inactive; aSyn rescue: 12.1%; TDP43 rescue: 22.4µM*

How did COc1cc2nc(N3CCCN(C)CC3)nc(NC3CCOCC3)c2cc1OC do in these assays?
aSyn rescue: -4.4%

What do the screens show for `CCc1nc(SCc2cc(Cl)ccc2OC)n[nH]1`?
FUS yeast rescue: inactive; Akt phos inh: inactive; Abeta rescue: inactive; aSyn rescue: 15.8µM*; TDP43 rescue: inconclusive

How did CC(C)c1cc(N2CCOCC2)n2ncc(-c3ccccc3)c2n1 do in these assays?
FUS yeast rescue: inactive; Akt phos inh: inactive; Abeta rescue: inactive; aSyn rescue: -0.8%; TDP43 rescue: 10.4%

What do the screens show for `NC(=O)c1cc(C(=O)c2cccc(Cl)c2Cl)c[nH]1`?
FUS yeast rescue: inactive; Akt phos inh: inactive; Abeta rescue: inactive; aSyn rescue: -0.3%; TDP43 rescue: -5.8%

What do the screens show for `COc1ccc(/C=N/Nc2nc(N3CCCCC3)nc(N3CCCCC3)n2)cc1[N+](=O)[O-]`?
FUS yeast rescue: inconclusive; Akt phos inh: inactive; Abeta rescue: inactive; aSyn rescue: -1.8%; TDP43 rescue: -4.2%

How did COc1ccc(C(C)(O)c2nc(-c3ccc(OC)c(OC)c3)cs2)cc1 (configuration not stated) do in these assays?
FUS yeast rescue: inactive; Abeta rescue: inactive; aSyn rescue: 21.9%; TDP43 rescue: inconclusive

What do the screens show for `COc1cccc(CNC(=O)C2=C(C)C(=O)OC23CCCCCC3)c1`?
FUS yeast rescue: inactive; Abeta rescue: inactive; TDP43 rescue: 16.8%

How did O=C(Nc1cc(C(F)(F)F)ccc1Cl)c1cc(S(=O)(=O)NCc2ccccc2)ccc1F do in these assays?
FUS yeast rescue: inactive; Abeta rescue: inactive; TDP43 rescue: 17.8%

How did O=c1c2ccccc2nnn1CSc1ccc2c(c1)OCCO2 do in these assays?
FUS yeast rescue: inactive; Akt phos inh: inactive; Abeta rescue: inactive; aSyn rescue: inconclusive; TDP43 rescue: 11.2µM*

What do the screens show for `CC(=O)c1ccc(NC(=O)c2c3c(nc4ccccc24)C(=O)N(C2CCCCC2)C3)cc1`?
FUS yeast rescue: inactive; Abeta rescue: inactive; TDP43 rescue: 0.6%

What do the screens show for `CCCn1c(C)cc(C(=O)COc2ncnc3sccc23)c1C`?
FUS yeast rescue: inconclusive; Akt phos inh: inactive; Abeta rescue: inactive; aSyn rescue: 27.4%; TDP43 rescue: -46.8%

Results for CSCCC(NC(=O)C1CCCCC1)C(=O)Nc1ccc(F)c(Cl)c1 (configuration not stated) ?
FUS yeast rescue: inactive; Abeta rescue: inactive; TDP43 rescue: 0.0%

Results for CC(Oc1ccccc1F)C(=O)Nc1ccc(-c2nc3ccccc3s2)cc1 (configuration not stated) ?
FUS yeast rescue: inactive; Abeta rescue: inactive; TDP43 rescue: 1.9%

What do the screens show for `COc1ccc(/C(N)=N/OC(=O)c2cccc([N+](=O)[O-])c2)cc1`?
FUS yeast rescue: inactive; Akt phos inh: inactive; Abeta rescue: inactive; aSyn rescue: -21.4%; TDP43 rescue: -9.2%

Results for CC(C)(C)OC(=O)N1CCC(c2c(C(=O)Nc3ccc4c(c3)OCCO4)cnn2-c2ccc(Cl)cc2)CC1 ?
FUS yeast rescue: inconclusive; Abeta rescue: inactive; TDP43 rescue: -5.4%

How did CCN(CC)c1ccc(C(=C2C=CC(=[N+](CC)CC)C=C2)c2ccc(N(CC)CC)cc2)cc1 do in these assays?
FUS yeast rescue: 35.5µM*; Akt phos inh: inactive; Abeta rescue: inactive; aSyn rescue: -78.1%; TDP43 rescue: -97.1%

Results for Cc1ccc2nc(NC(=O)CSc3nccn3Cc3ccc(F)cc3)sc2c1 ?
FUS yeast rescue: inactive; Abeta rescue: inconclusive; aSyn rescue: inconclusive; TDP43 rescue: 22.4µM*

What do the screens show for `CCCCCCCCCCCCCCCC[n+]1cccc(C(=O)N(CC)CC)c1`?
FUS yeast rescue: 28.2µM*!; Akt phos inh: inactive; Abeta rescue: inactive; aSyn rescue: -10.0%; TDP43 rescue: -17.9%

Results for COc1ccccc1NC(=O)c1oc2ccccc2c1NC(=O)c1cc(OC)c(OC)c(OC)c1 ?
FUS yeast rescue: inactive; Akt phos inh: -93.5%*; Abeta rescue: inactive; aSyn rescue: -2.1%; TDP43 rescue: -2.0%

Results for Cc1ccc(-n2nc(C(=O)Nc3cccc(C#N)c3)c3c4ccccc4n(C)c3c2=O)cc1 ?
FUS yeast rescue: inactive; Abeta rescue: inactive; TDP43 rescue: -16.0%

How did O=C(COc1ccccc1)N1CCN(c2ncnc3c2cnn3-c2ccccc2)CC1 do in these assays?
FUS yeast rescue: inactive; Akt phos inh: inactive; Abeta rescue: inactive; aSyn rescue: 8.8%; TDP43 rescue: 14.1µM*

What do the screens show for `COc1ccc(/C=C2/CCc3ccccc3C2=O)cc1OC`?
FUS yeast rescue: inactive; Akt phos inh: inactive; Abeta rescue: inactive; aSyn rescue: 9.6%; TDP43 rescue: inconclusive

Results for CC(C)CCNC(=O)c1ccc(Cn2c(SCC(=O)NC(C)C)nc3ccccc3c2=O)cc1 ?
FUS yeast rescue: inactive; Abeta rescue: inactive; aSyn rescue: -2.4%; TDP43 rescue: 0.6%

How did Cc1c(C(=O)NCc2ccc3c(c2)OCO3)oc2ccc(S(=O)(=O)N3CCCCCC3)cc12 do in these assays?
FUS yeast rescue: inactive; Akt phos inh: -112.3%*; Abeta rescue: inactive; aSyn rescue: 6.7%; TDP43 rescue: 15.8%
